Data: PubChem BioAssay (NCATS)
Inconclusive results are not listed. The source made the active and inactive calls. Calls come from the whole dose curve; as a rule, active = well fitted curve in the direction sought with a large enough effect; inconclusive = small, poorly fitted or top-dose-only effect, or another doubt; inactive = no such curve, though single readings can be large; an effect the other way counts as inactive or inconclusive.

Tests used:
CRL-7250 = normal cell line; assay: Cytotoxic Profiling of Annotated Libraries Using Quantitative High-Throughput Screening (AID 1296008); conditions: Five cell lines viability, CellTiter-Glo ATP luminescence, 48-72 h; max response: hits give low values; note: nearly all actives have a fitted effect of over 60% in size; for max response: % is set by controls: 0 for no effect and ±100 for the full control effect
Summary of the method: (§1)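 Cytotoxicity was measured as CellTiter-Glo ATP luminescence, read after 10 min at room temperature. Compound treatment of the cells lasted 48 or 72 hr at 37 degrees Celsius in a qHTS format.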

HEK293 = assay: as above; conditions: Five cell lines viability, CellTiter-Glo ATP luminescence, 48-72 h; max response: hits give low values
Summary of the method: as §1

HaCat [1] = assay: as above; conditions: Five cell lines viability, CellTiter-Glo ATP luminescence, 48-72 h; max response: hits give low values
Summary of the method: as §1

KB-3-1 = assay: as above; conditions: Five cell lines viability, CellTiter-Glo ATP luminescence, 48-72 h; max response: hits give low values
Summary of the method: as §1

NIH3T3 = assay: as above; conditions: Five cell lines viability, CellTiter-Glo ATP luminescence, 48-72 h; max response: hits give low values
Summary of the method: as §1

HACAT [2] = assay: qHTS assay to identify novel small-molecules to repurpose for Merkel cell carcinoma treatment (AID 1296009); conditions: MCC and control cell lines, CellTiter-Glo viability, 72 h; at 44.8 µM (top of the series) unless noted; note: nearly all actives have a fitted effect of over 60% in size
Summary of the method: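 72 hr, 37 degree celsius; NPC 8-pt / MIPE 11-pt dose response; compound pinned in DMSO; CellTiter-Glo, 10 min RT, luminescence; normalized to no-cell and DMSO controls.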

C33A = assay: Primary qHTS to identify gynecologic anti-cancer compounds using libraries of approved drugs and bioactive compounds (AID 1345084); conditions: Gynecologic cancer cell panel viability, ATPlite luminescence, 48 h; series mostly up to 57.5 µM; note: % is set by controls: 0 for no effect and ±100 for the full control effect; nearly all actives have a fitted effect of over 55% in size
Summary of the method: (§2)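 Cell viability after 48 h drug treatment, ATPlite luminescence readout; five doses.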

CAOV3 = assay: as above; conditions: Gynecologic cancer cell panel viability, ATPlite luminescence, 48 h; series mostly up to 57.5 µM
Summary of the method: as §2

CASKI = assay: as above; conditions: Gynecologic cancer cell panel viability, ATPlite luminescence, 48 h; series mostly up to 57.5 µM
Summary of the method: as §2

Es-2 = assay: as above; conditions: Gynecologic cancer cell panel viability, ATPlite luminescence, 48 h; series mostly up to 57.5 µM
Summary of the method: as §2

HeLa = assay: as above; conditions: Gynecologic cancer cell panel viability, ATPlite luminescence, 48 h; series mostly up to 57.5 µM
Summary of the method: as §2

Hek293T = assay: as above; conditions: Gynecologic cancer cell panel viability, ATPlite luminescence, 48 h, control line for the selectivity index; series mostly up to 57.5 µM
Summary of the method: as §2

JEG-3 = assay: as above; conditions: Gynecologic cancer cell panel viability, ATPlite luminescence, 48 h; series mostly up to 57.5 µM
Summary of the method: as §2

O=C(Cc1ccccc1)OC[C@H]1O[C@H](O[C@H]2O[C@H](CO)[C@@H](O)[C@H](O)[C@H]2O)[C@H](O)[C@@H](O)[C@@H]1O
inactive: max response (CRL-7250) -5.14% | max response (HEK293) 4.52% | outcome (HaCat [1]) | max response (KB-3-1) 9.38% | max response (NIH3T3) 0.692% | outcome (HACAT [2]) inactive [at 17.4 µM] | Potency (C33A) | Potency (CAOV3) | outcome (CASKI) | Potency (Es-2) | Potency (HeLa) | Potency (Hek293T) | Potency (JEG-3)

COC(=O)Cn1nc(-c2cccc(OC)c2)c2ccccc21
inactive: max response (CRL-7250) 4.76% | max response (HEK293) -5.92% | outcome (HaCat [1]) | max response (KB-3-1) 1.13% | max response (NIH3T3) 2.46% | outcome (HACAT [2]) | Potency (C33A) | Potency (CAOV3) | outcome (CASKI) | Potency (Es-2) | Potency (HeLa) | Potency (Hek293T) | Potency (JEG-3)

C[C@@H]1O[C@@H](O[C@H]2[C@H](O)[C@@H](O)[C@H](OC[C@H]3O[C@@H](OC(=O)[C@]45CCC(C)(C)C[C@H]4C4=CCC6[C@@]7(C)C[C@@H](O)[C@H](O)[C@@](C)(CO)C7[C@H](O)C[C@@]6(C)[C@]4(C)CC5)[C@H](O)[C@@H](O)[C@@H]3O)O[C@@H]2CO)[C@H](O)[C@H](O)[C@H]1O (stereo partly specified)
inactive: outcome (CRL-7250) | max response (HEK293) -10.1% | outcome (HaCat [1]) | outcome (KB-3-1) | max response (NIH3T3) -2.14% | outcome (HACAT [2]) inactive [at 9.27 µM] | activity change, negative = cytotoxicity (C33A) 15% [at 11.6 µM] | activity change, negative = cytotoxicity (CAOV3) -8.06% [at 11.6 µM] | activity change, negative = cytotoxicity (CASKI) -1.59% [at 11.6 µM] | activity change, negative = cytotoxicity (Es-2) -1.56% [at 11.6 µM] | activity change, negative = cytotoxicity (HeLa) 13.5% [at 11.6 µM] | activity change, negative = cytotoxicity (Hek293T) -2.97% [at 11.6 µM] | activity change, negative = cytotoxicity (JEG-3) -6.46% [at 11.6 µM]

C=C1CCC2[C@](C)(CCC[C@]2(C)C(=O)O)[C@H]1CC/C(C)=C/C(=O)OC (stereo partly specified)
inactive: max response (CRL-7250) -5.17% | max response (HEK293) -8.16% | outcome (HaCat [1]) | outcome (KB-3-1) | max response (NIH3T3) 0.39% | outcome (HACAT [2]) | Potency (C33A) | Potency (CAOV3) | outcome (CASKI) | Potency (Es-2) | Potency (HeLa) | Potency (Hek293T) | Potency (JEG-3)

OC[C@@]1(O)CO[C@H](OC[C@H]2O[C@@H](OCCc3ccccc3)[C@H](O)[C@@H](O)[C@@H]2O)[C@@H]1O
inactive: max response (CRL-7250) -3.48% | max response (HEK293) -5.84% | outcome (HaCat [1]) | max response (KB-3-1) -0.728% | max response (NIH3T3) 5% | outcome (HACAT [2]) inactive [at 17.4 µM] | Potency (C33A) | Potency (CAOV3) | outcome (CASKI) | Potency (Es-2) | Potency (HeLa) | Potency (Hek293T) | Potency (JEG-3)

CC1=C(CO)C2(C)CCCC(C)(C)C2C(O)C1O (stereo unspecified)
inactive: max response (CRL-7250) -6.52% | max response (HEK293) -5.93% | outcome (HaCat [1]) | outcome (KB-3-1) | outcome (NIH3T3) | outcome (HACAT [2]) | Potency (C33A) | Potency (CAOV3) | outcome (CASKI) | Potency (Es-2) | Potency (HeLa) | Potency (Hek293T) | Potency (JEG-3)

CNc1nc(C)nc(N[C@H]2CCC[C@@H](C(=O)NCc3ccc(C#N)cc3C(F)(F)F)C2)n1
inactive: outcome (CRL-7250) | max response (HEK293) -15.3% | outcome (HaCat [1]) | max response (KB-3-1) -5.41% | outcome (NIH3T3) | outcome (HACAT [2]) | Potency (C33A) | Potency (CAOV3) | outcome (CASKI) | Potency (Es-2) | Potency (HeLa) | Potency (Hek293T) | Potency (JEG-3)

COc1cc(C)c(C(=O)O[C@@H]2[C@H](O)[C@@H](CO)O[C@H]2n2ccc(=O)[nH]c2=O)c(OC)c1
inactive: outcome (CRL-7250) | max response (HEK293) 3.08% | outcome (HaCat [1]) | outcome (KB-3-1) | max response (NIH3T3) 2.52% | outcome (HACAT [2]) inactive [at 17.4 µM] | Potency (C33A) | Potency (CAOV3) | outcome (CASKI) | Potency (Es-2) | Potency (HeLa) | Potency (Hek293T) | Potency (JEG-3)

C=C(CCO)C(=O)OCC1OCC(OC(=O)C(=C)CCO[C@@H]2O[C@H](CO)[C@@H](O)[C@H](O)[C@H]2O)C(O)C1O (stereo partly specified)
inactive: max response (CRL-7250) -6.14% | max response (HEK293) 0.294% | outcome (HaCat [1]) | max response (KB-3-1) 4.34% | max response (NIH3T3) -5.54% | outcome (HACAT [2]) inactive [at 17.4 µM] | Potency (C33A) | Potency (CAOV3) | outcome (CASKI) | Potency (Es-2) | Potency (HeLa) | Potency (Hek293T) | Potency (JEG-3)

CC(C)CC(=O)O[C@@H]1O[C@H](CO)[C@@H](O[C@H]2O[C@H](C)[C@@H](N[C@H]3C=C(CO)[C@@H](O[C@H]4O[C@H](CO)[C@@H](O[C@H]5O[C@H](CO)[C@@H](O[C@H]6O[C@H](CO)[C@@H](O)[C@H](O)[C@H]6O)[C@H](O)[C@H]5O)[C@H](O)[C@H]4O)[C@H](O)[C@H]3O)[C@H](O)[C@H]2O)[C@H](O)[C@H]1O
inactive: max response (CRL-7250) 1.09% | max response (HEK293) -7.41% | outcome (HaCat [1]) | outcome (KB-3-1) | max response (NIH3T3) -2.08% | outcome (HACAT [2]) inactive [at 9.27 µM] | activity change, negative = cytotoxicity (C33A) 5.03% [at 11.6 µM] | activity change, negative = cytotoxicity (CAOV3) 1.97% [at 11.6 µM] | activity change, negative = cytotoxicity (CASKI) 2.85% [at 11.6 µM] | activity change, negative = cytotoxicity (Es-2) -3.07% [at 11.6 µM] | activity change, negative = cytotoxicity (HeLa) -0.344% [at 11.6 µM] | activity change, negative = cytotoxicity (Hek293T) 4.85% [at 11.6 µM] | activity change, negative = cytotoxicity (JEG-3) 0.194% [at 11.6 µM]

COC(=O)C1=CO[C@@H](O[C@@H]2O[C@H](CO)[C@@H](O)[C@H](O)[C@H]2O)[C@H]2[C@@H]1[C@H](O)[C@H](O)[C@]2(C)O
inactive: max response (CRL-7250) -3.33% | max response (HEK293) 1.23% | outcome (HaCat [1]) | max response (KB-3-1) 1.73% | max response (NIH3T3) 2.04% | outcome (HACAT [2]) inactive [at 17.4 µM] | Potency (C33A) | Potency (CAOV3) | outcome (CASKI) | Potency (Es-2) | Potency (HeLa) | Potency (Hek293T) | Potency (JEG-3)

COC(=O)C1C(c2ccc(O)cc2)C(C(=O)O)C1c1ccc(O)cc1 (stereo unspecified)
inactive: max response (CRL-7250) -7.64% | max response (HEK293) -2.14% | outcome (HaCat [1]) | max response (KB-3-1) 7.92% | max response (NIH3T3) -3.05% | outcome (HACAT [2]) | Potency (C33A) | Potency (CAOV3) | outcome (CASKI) | Potency (Es-2) | Potency (HeLa) | Potency (Hek293T) | Potency (JEG-3)
